Source: PubChem
In the library only some 2.2% were active in any assay of this set; here they are far more common.
Pin1 inhibitor: blocks the human prolyl isomerase Pin1; Pin1 FP peptide displacement, HiFluor488, 10 min; AID 504891; Potency, µM (titrated, usually from 115 µM), for the others: at the highest dose activity, negative = inhibition, most hits filed as inhibitors; actives 0.009% (n = 390,000); Q13526; active = well fitted inhibition curve with a large enough effect in the polarisation, with a control signal flat, not every such curve was filed as active; inconclusive = small, poorly fitted or top-dose-only effect, or effect the other way, or a change in a side signal; inactive = no such curve, though single readings can be large or run the other way; the % refers to the polarisation; also: % is scaled to controls: 0 for no effect and ±100 for the full control effect
Target sequence (Q13526 whole entry, looked up): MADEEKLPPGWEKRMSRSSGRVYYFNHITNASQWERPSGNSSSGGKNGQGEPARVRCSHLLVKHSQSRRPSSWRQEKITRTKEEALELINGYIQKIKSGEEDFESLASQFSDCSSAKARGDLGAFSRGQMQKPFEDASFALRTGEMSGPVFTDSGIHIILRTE
A549 tox: kills or reduces viability of A549 cells in Nrf2 counter-screen; A549 ARE-Fluc cells, CellTiter-Fluor viability, 18-24 h; Potency, µM (doses to about 46 µM), without a hit: at the top dose activity change, negative = cytotoxicity, hits mostly inhibitors; actives 0.16% (n = 390,000); also: % is scaled to controls: 0 for no effect and ±100 for the full control effect
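Cytotoxicity counterscreen: CellTiter-Fluor fluorescence was measured in A549 ARE_Fluc cells after 18-24 h of compound exposure in a concentration series. The subsequent BugLite luminescent read reports ARE-luciferase activity.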
Nrf2 inh: blocks Nrf2 signaling; A549 ARE-Fluc reporter, luciferase luminescence, 18-24 h; Potency, µM (series often up to 46 µM), for inactives: at the highest dose activity change, negative = inhibition, actives largely listed as inhibitors; actives 2.1% (n = 360,000); AID 504444; also: % is scaled to controls: 0 for no effect and ±100 for the full control effect; nearly all actives have a fitted effect of over 60% in size
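Nrf2 function is reported as luminescence of an ARE-controlled luciferase in A549 cells. Compounds were tested at several concentrations, and a CellTiter-Fluor read on the same wells flagged cytotoxicity.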
Nrf2 activator: activators of Nrf2 (ARE) signaling. AREc32 ARE-luciferase reporter (MCF7-derived line), luminescence, 24 h. Potency, µM (titrated, usually from 46.1 µM), for the others: at the highest dose activation, actives largely listed as activators. actives 0.31% (n = 410,000). AID 624171; also: % of control where 0% means no effect; nearly all actives have a fitted effect of over 65% in size
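For detection, Steady-Glo was added and plates sat 30 min at RT; before that, AREc32_Fluc cells grown overnight in OPTI-MEM/5% FBS had been treated with 23 nL compound for 24 hr at 37 deg C.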
* hit, by the source's call; [ ] = dose if it differs, or a comment. Unless noted, calls follow the shape of the dose curve; as a rule, active = well fitted curve in the direction sought with a large enough effect; inconclusive = small, poorly fitted or top-dose-only effect, or another doubt; inactive = no such curve, though single readings can be large; an effect the other way counts as inactive or inconclusive. Potency is read from the fitted curve at half-maximal effect.

Screening CC(C)(CNc1ccc([N+](=O)[O-])cc1C#N)N1CCOCC1 returned Pin1 inhibitor -6%, A549 tox -17%, Nrf2 inh -5% and Nrf2 activator 0%.
For CC(C)CNc1nc(C#N)nc(Nc2ccccc2)n1 the results were Pin1 inhibitor -4%, A549 tox -15% and Nrf2 inh inconclusive.
For O=C(Nc1ccc2c(c1)OCO2)N1CCN(c2cccc(C(F)(F)F)c2)CC1 the results were Pin1 inhibitor -11%, A549 tox -22%, Nrf2 inh 23µM* and Nrf2 activator 0%.
For Cc1oc(-c2cccc(Cl)c2)nc1Cn1c(SCc2ccc(F)cc2)nc2cccnc21 the results were Pin1 inhibitor 54%, A549 tox -22%, Nrf2 inh 18µM* and Nrf2 activator 0%.
Screening COc1cccc(C2c3c(ncn(-c4ccccn4)c3=N)Oc3ccc4ccccc4c32)c1 (stereo not given) returned Pin1 inhibitor 28%, A549 tox -6% and Nrf2 inh inconclusive.
For COc1ccc2c(c1)c(C(C)=O)c(C)n2CCc1ccccc1 the results were Pin1 inhibitor -2%, A549 tox -18%, Nrf2 inh 13µM* and Nrf2 activator -1%.
`CCS(=O)(=O)c1cccc(C(=O)N2CCN(c3nc4c(C)ccc(Cl)c4s3)CC2)c1` gave Pin1 inhibitor 20%, A549 tox -18%, Nrf2 inh 12µM* and Nrf2 activator -1%.
`COc1ccc(C2=C(c3ccc([N+](=O)[O-])cc3)C(=O)OC2)cc1` gave Pin1 inhibitor -7%, A549 tox -1%, Nrf2 inh -2% and Nrf2 activator 0%.
Screening COc1ccc(CC(=O)Nc2nc(-c3cc(OC)ccc3OC)cs2)cc1 returned Pin1 inhibitor 16%, A549 tox -20%, Nrf2 inh 12µM* and Nrf2 activator 0%.
For CC(C)(C)NS(=O)(=O)c1ccc(NC(=O)C(Sc2ccccc2)c2ccccc2)cc1 (stereo not given) the results were Pin1 inhibitor -1%, A549 tox inconclusive, Nrf2 inh 9.2µM* and Nrf2 activator 0%.
For O=C(NCCC1CCCCN1S(=O)(=O)c1ccc(Cl)cc1)C(=O)NCc1ccncc1 (stereo not given) the results were Pin1 inhibitor -5%, A549 tox 2%, Nrf2 inh 21µM* and Nrf2 activator 0%.
For CCn1cc(CCC(=O)NCc2ccc(C)cc2)c2ccccc21 the results were Pin1 inhibitor -3%, A549 tox -1%, Nrf2 inh 2% and Nrf2 activator 0%.
Cc1cccc(-n2ncc3c2CCCC3NC(=O)CCc2cccnc2)c1C (stereo not given) was read as Pin1 inhibitor 4%, A549 tox -4%, Nrf2 inh 7.3µM* and Nrf2 activator -1%.
For NC(=O)C1CCN(c2ncc(-c3cccc(N4CCCCC4)c3)s2)CC1 the results were Pin1 inhibitor -1%.
For CCCCN(CC)C(=O)Nc1ccc2c(c1)N(C)C(=O)c1ccccc1S2 the results were Pin1 inhibitor 8%, A549 tox inconclusive, Nrf2 inh inconclusive and Nrf2 activator 0%.
Screening CC(=O)N1CCc2cc(S(=O)(=O)C(C)CC(=O)Nc3ccc(OC(F)(F)F)cc3)ccc21 (stereo not given) returned Pin1 inhibitor -9%, A549 tox -8%, Nrf2 inh 12µM* and Nrf2 activator -1%.
`COc1ccc(C2C=C3CN(C(=O)OC(C)(C)C)S(=O)(=O)C3CC2OC(=O)c2cccc(C)c2)cc1` (stereo not given) gave Pin1 inhibitor -3%, A549 tox -1% and Nrf2 inh -7%.
Screening COc1ccc(/C=C/c2cccc[n+]2C)c(O)c1 returned Pin1 inhibitor 53%, A549 tox inconclusive, Nrf2 inh -23% and Nrf2 activator 3%.
For O=C(CSCc1cccc(Br)c1)N=Nc1c(O)[nH]c2ccccc12 the results were Pin1 inhibitor -8%, A549 tox -2%, Nrf2 inh -16% and Nrf2 activator 3%.
`Cc1c(-c2nnc(SCC(=O)Nc3ccc(Cl)cc3)o2)nnn1-c1ccc(F)cc1` gave Pin1 inhibitor 14%, A549 tox 9% and Nrf2 activator -1%.
`CCOC(=O)c1ccc(N2C(=O)c3[nH]nc(-c4ccc(OCC)cc4)c3C2c2cccs2)cc1` (stereo not given) gave Pin1 inhibitor 7%, A549 tox -21%, Nrf2 inh 18µM* and Nrf2 activator 5%.
For CCCCNC(=O)CCn1c(=O)c2ccccc2n(Cc2ccccc2C#N)c1=O the results were Pin1 inhibitor 2%, A549 tox -5%, Nrf2 inh 0% and Nrf2 activator -1%.
Cc1[nH]n(-c2ccccc2)c(=O)c1C(=O)c1ccc(Cl)cc1 was read as Pin1 inhibitor 4%, A549 tox -24%, Nrf2 inh 16µM* and Nrf2 activator 0%.
Screening CCC(C)N(C(=O)CSc1nc(-c2cccs2)nc2ccccc12)C1CCS(=O)(=O)C1 (stereo not given) returned Pin1 inhibitor 22%, A549 tox inconclusive, Nrf2 inh 8.2µM* and Nrf2 activator 2%.
Screening Cc1ccc(O)c(NC(=O)c2cc(-c3ccccc3)on2)c1 returned Pin1 inhibitor 9%, A549 tox -2%, Nrf2 inh 26% and Nrf2 activator 7%.
For Cc1ccnc(N2CCC(C(=O)Nc3ccc(Oc4ccccc4)cc3)CC2)n1 the results were Pin1 inhibitor -7%, A549 tox 0%, Nrf2 inh -11% and Nrf2 activator 0%.
Screening CCCCOC(=O)/C=C\C(=O)NC(N)=O returned Pin1 inhibitor 2%, A549 tox -3%, Nrf2 inh -12% and Nrf2 activator 16µM*.
`CCCCCc1c2c(cc(O)c1C(=O)O)OC(=O)c1cc(C(=O)CCCC)c(OC)cc1O2` gave A549 tox 7%, Nrf2 inh 2% and Nrf2 activator -1%.
Cc1cc2c(s1)c1cnn(Cc3ccc(F)c(Cl)c3)c(=O)c1n2C was read as Pin1 inhibitor 0%, A549 tox -1% and Nrf2 inh 14%.
COc1cc(NC(=O)c2cc3ccccc3cc2OC)ccc1NC(=O)c1cccs1 was read as Pin1 inhibitor 5%, A549 tox -10%, Nrf2 inh 5.2µM* and Nrf2 activator -1%.
For O=C(COC(=O)C1(c2ccccc2F)CCCC1)NCc1ccc2c(c1)OCO2 the results were Pin1 inhibitor 1%, A549 tox -1%, Nrf2 inh -2% and Nrf2 activator 0%.
O=C1CC(c2cccc([N+](=O)[O-])c2)c2cc3c(cc2N1)CCC3 (stereo not given) was read as Pin1 inhibitor 1%, A549 tox inconclusive, Nrf2 inh 15µM* and Nrf2 activator 0%.
`NS(=O)(=O)c1ccc2c(c1)C(=NO)c1cc(S(N)(=O)=O)ccc1-2` gave Pin1 inhibitor -8%, A549 tox 0%, Nrf2 inh 5% and Nrf2 activator -1%.
Screening Cc1nc(-c2coc3cc(O)c(C)cc3c2=O)cs1 returned Pin1 inhibitor 23%, A549 tox -7%, Nrf2 inh 10µM* and Nrf2 activator 2%.
